From PubChem BioAssay
D2 antag – antagonizes the human D2 dopamine receptor; P14416; HEK293 TREx D2 cells, calcium flux, dopamine EC80; inhibition, % at 10 µM; 2% of 340,000 active; AID 485344; in the data active = inhibition above about 30%; inactive = below that, where a call was filed; also: 0% is about no effect
Target sequence (P14416 whole entry, looked up): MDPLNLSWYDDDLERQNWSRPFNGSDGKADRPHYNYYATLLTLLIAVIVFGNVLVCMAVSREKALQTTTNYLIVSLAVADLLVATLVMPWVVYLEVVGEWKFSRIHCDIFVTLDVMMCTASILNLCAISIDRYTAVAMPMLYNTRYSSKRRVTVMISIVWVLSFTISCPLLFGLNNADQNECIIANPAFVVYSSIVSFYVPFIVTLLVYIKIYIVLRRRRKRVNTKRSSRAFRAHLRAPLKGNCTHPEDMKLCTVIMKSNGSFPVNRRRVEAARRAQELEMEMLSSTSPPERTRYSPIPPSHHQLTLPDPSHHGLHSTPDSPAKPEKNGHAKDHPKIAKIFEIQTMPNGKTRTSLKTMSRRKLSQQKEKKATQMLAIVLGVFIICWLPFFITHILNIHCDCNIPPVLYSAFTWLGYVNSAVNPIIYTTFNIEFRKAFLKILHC
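Measurement of antagonist activity uses fluorescent calcium dye in inducible HEK293 T-REx D2 cells: 10 s baseline, compound addition with 180 s read, EC80 dopamine addition with a further 180 s read.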
D2 ag-1 – D2 dopamine receptor (human) agonism; P14416; HEK293 T-REx D2 cells, calcium flux agonist mode; activation, % at 2 µM; 0.53% of 340,000 active; AID 485358;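 active = activation over 3 SD above normal in the single-dose calcium agonist read, cut at about 30% in these data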; also: 0% is about no effect
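Agonism is scored from calcium flux in a force-coupled, inducible HEK293 cell line expressing D2, read kinetically for 180 s after compound addition against dopamine controls.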
D2 PAM-1 – positive allosteric modulators of human D2 dopamine receptor | potentiation, % (no concentration beside the values) | P14416 | DiscoveRx D2 beta-arrestin cells, luminescence, 90 min; 100% = 57 uM dopamine signal | AID 624464 | 0.23% of 360,000 active; in the data active = potentiation above about 50%
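PathHunter D2 cells, attached overnight at 37 deg C, received compound in DMSO plus dopamine at EC20 (50 nM final) for 90 min at 37 deg C. Beta-arrestin recruitment was read as luminescence after 1 h with detection reagent at ambient temperature.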
D2 PAM-2 – D2 dopamine receptor (human) potentiation. P14416. HEK293 T-REx D2, calcium flux, EC20 dopamine potentiation. potentiation, % at 10 µM. 0.34% of 340,000 active;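 active = potentiation over 3 SD above the plate norm, cut at about 30% in these data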; also: 0% is about no effect
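Calcium flux readout, no-wash dye, 1 read/s. Inducible HEK293 Trex D2 line, overnight 30 C. Compound alone 180 s (agonist flags), then EC20 dopamine, another 180 s to score potentiation.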
D2 ag-2 – human D2 receptor agonism in beta-arrestin assay. activation, % (test concentration not listed). DiscoveRx PathHunter D2 beta-arrestin, luminescence, 90 min; 100% = 57 uM dopamine signal. 0.084% of 360,000 active. P14416; in the data active = activation above about 40%
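Agonist mode: compounds alone added to overnight-plated D2 PathHunter cells for 90 min at 37 C, with 57 uM final dopamine (EC100) defining full response. Beta-arrestin recruitment detected by chemiluminescent reagent, read after 1 h at ambient temperature.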
The depositor's hits bear a star; ? = inconclusive; . = no result given. A selection: hits, their analogues and other compounds. The true share with any hit is near 2.4%.

SMILES | D2 antag | D2 ag-1 | D2 PAM-1 | D2 PAM-2 | D2 ag-2
Fc1ccc(N/N=C2/CC(c3ccccc3)Oc3ccccc32)c(F)c1 (stereo not given) | 3 | 0 | 82* | -4 | 14
CCCCOC(=O)c1ccc(NC(=O)Cn2nnc3sc4c(c3c2=O)CCCC4)cc1 | . | 0 | . | -8 | .
Cc1ccc2nc(NCC(=O)O)nc(-c3ccccc3)c2c1 | -2 | 0 | 2 | 1 | 0
COc1ccc(N(C(=O)CNC(=O)c2ccco2)C(C(=O)NC2CCCC2)c2ccncc2)cc1 (stereo not given) | 51* | -1 | -3 | 5 | 0
Cc1ccc(OCC(=O)O/N=C(\N)Cc2cccs2)cc1C | . | . | -4 | . | -2
Fc1cccc(-c2nnn3c2nc(NC2CCCCC2)c2ccccc23)c1 | . | 1 | . | -1 | .
CC(=O)Nc1sc(N/N=C\c2ccccc2Cl)nc1-c1cccs1 | -11 | -1 | 55* | 23 | 14
CC1=C(C(=O)N2CCCCCC2)CC(CC(=O)NC2CCCCC2)C(=O)N1Cc1ccc(C(C)(C)C)cc1 (stereo not given) | . | . | -7 | . | -7
OCCN1CCN(CCCN2c3ccccc3Sc3ccc(Cl)cc32)CC1 | 86* | 1 | -30 | -29 | 1
O=[N+]([O-])c1cc(-c2nc(-c3ccncc3)no2)ccc1Cl | 18 | 1 | -1 | 4 | 2
Cc1cc(Oc2ccc(=O)n(C)n2)nc(SCCOc2ccccc2)n1 | -3 | 0 | -1 | 0 | 0
O=C(NC(=S)Nc1ccc2oc(=O)ccc2c1)c1cccc(Cl)c1 | 30* | 0 | -7 | -2 | -4
CCOC(=O)COc1cccc2c(=O)n(CC(=O)N3CCCCC3)ccc12 | 21 | 0 | -4 | 5 | 2
CCN(CC)CCn1c(NCc2cc(OC)ccc2OC)nc2ccccc21 | 14 | -2 | -41 | -34 | -6
CCN(CC)S(=O)(=O)c1nnc(NC(=O)c2ccc(Br)cc2)s1 | . | -1 | . | 10 | .
COC(=O)[C@H]1[C@H]2C[C@H]3c4[nH]c5ccccc5c4CCN3C[C@H]2CC[C@@H]1O | 87* | -1 | -23 | -23 | 4
Cc1nn2c(NCc3ccccn3)c3c(nc2c1-c1ccccc1)CCC3 | 40* | 2 | -12 | -11 | -6
NC(=O)C1CCN(C(=O)c2ccc3c(c2)N(Cc2cccc(Cl)c2)C(=O)c2ccccc2S3(=O)=O)CC1 | . | -1 | . | 21 | .
CC(C)C(C)(C#N)NC(=O)CSc1ncnc2sc(-c3ccccc3)cc12 (stereo not given) | 31* | 1 | -10 | -13 | 1
Cc1ccc(S(=O)(=O)N(C(=O)c2ccco2)c2cc3sc(=O)oc3c3ccccc23)cc1 | -1 | 0 | 63* | 2 | ?
Cc1ccc(C)c(NC(=O)CN2C(=O)NC(CCc3ccccc3)C2=O)c1 (stereo not given) | . | . | -6 | . | -6
CCOC(=O)CCNCC1COc2ccccc2O1 (stereo not given) | 1 | 17 | -29 | -20 | -2
Cc1noc(C)c1S(=O)(=O)N1CCC(C(=O)NCCC2=CCCCC2)CC1 | -24 | 0 | -12 | -1 | -3
COc1ccc(C)cc1NC(=O)CNC(c1ccccc1)c1ccc(C)cc1 (stereo not given) | -5 | 1 | -11 | 0 | 0
O=C(CCNC(=O)c1ccc(Br)cc1)Nc1cccc(S(=O)(=O)N2CCCC2)c1 | 38* | -1 | -26 | -1 | -4
SMILES | D2 antag | D2 ag-1 | D2 PAM-1 | D2 PAM-2 | D2 ag-2
O=C(NCCc1ccccc1)C(=O)NCC1OCCN1S(=O)(=O)c1ccc(Br)cc1 (stereo not given) | 31* | 0 | -4 | -2 | 11
Cc1cc(C)cc(NC(=O)C2CCCN(c3ncccn3)C2)c1 (stereo not given) | 50* | -1 | 1 | -8 | 4
CN(C)c1ccc(C(=O)/C=C/c2cccnc2)cc1 | . | . | -13 | . | -3
COc1ccc(CCNC(=O)c2cn(C)c3ccc(S(=O)(=O)N4CCOCC4)cc3c2=O)cc1OC | 40* | -3 | -3 | 6 | 1
COc1ccc(CNC(=O)Cn2nc(C)c3nn(-c4ccc(Cl)cc4)c(C)c3c2=O)cc1 | . | -2 | . | 8 | .
COc1cc(-c2ccno2)ccc1S(=O)(=O)N1CCN(c2ccc(C(C)=O)cc2)CC1 | . | . | . | 3 | .
CCCCn1c(=O)c(Cc2ccccc2)c(O)c2ccccc21 | -15 | 0 | 5 | 31* | -4
COc1ccc(-c2nc(CN3CCC(c4ccccc4)CC3)c(C)o2)cc1OC | 44* | -1 | -15 | -23 | 3
Cc1ccccc1C(=O)Nc1cccc(OCc2cc(=O)n3c4c(sc3n2)CCCC4)c1 | . | -1 | . | 8 | .
CCOC(=O)C(=CNCC(=O)OC)C(=O)OCC | 36* | -1 | 4 | 2 | 1
Cc1cccc(C(=O)Nc2ccc(C(=O)N/N=C/c3ccc4c(c3)OCO4)cc2)c1 | -14 | -1 | -5 | -12 | -1
COc1ccccc1N1CCN(CCOc2c(OC)cccc2OC)CC1 | 98* | 0 | -36 | -21 | -4
COc1ccc(CCNCC(=O)Nc2c(C)cc(C)cc2C)cc1OC | 45* | -1 | -3 | 8 | 6
CN(C)S(=O)(=O)N1CCCN(S(=O)(=O)N(C)C)CC1 | -6 | 1 | -10 | 42* | -2
CC(C)Oc1ccc(CNS(=O)(=O)c2cnc(N)nc2)cc1 | . | . | . | 1 | .
CCCOc1ccc(-c2nonc2NC(=O)c2oc3ccc(Cl)cc3c2C)cc1OCCC | . | 0 | . | 1 | .
COc1ccc(Br)cc1/C(C)=N/NC1=NCCN1 | 33* | 1 | -44 | -24 | -4
CCOC(=O)c1c(NC(=O)CSc2ncn[nH]2)sc(C(=O)NC)c1C | -11 | 0 | -8 | -14 | 2
CCc1ccccc1NC(=O)c1cnc2scc(C)n2c1=O | . | . | 0 | . | -5
C(#Cc1ccccc1)CN1CCCCC1 | -21 | 0 | -21 | -5 | -3
CCCCn1c(CNC(=O)CCC)nc2ccccc21 | 34* | -1 | -12 | -2 | -3
COc1ccc(S(=O)(=O)N2CCOC23CCN(C(=O)c2ccccc2OC)CC3)cc1 | 8 | 0 | -1 | 5 | 0
CC1CCCN(Cc2ccc(OCc3ccccc3)cc2)C1 (stereo not given) | 46* | -1 | -35 | -14 | 0
N/C(=N\OC(=O)c1cccc(F)c1)c1cccc([N+](=O)[O-])c1 | . | . | 85* | . | ?
CCOC(=O)c1c(C)[nH]c(C)c1S(=O)(=O)N1CCC(C(=O)Nc2ccc(OCC)cc2)CC1 | . | 0 | . | 3 | .
Cc1ccc(CNS(=O)(=O)c2cc3c(cc2C)NC(=O)CO3)cc1 | 48* | 4 | -2 | 5 | -6
CN1CCCCC1CCN1c2ccccc2Sc2ccc(S(C)=O)cc21 (stereo not given) | 96* | 1 | -10 | -28 | -3
COc1ccc(C(=O)C2CCCN(Cc3cccn3-c3ccccn3)C2)cc1F (stereo not given) | . | . | -3 | 20 | -3
O=C(NC1CCCC1)c1ccc(CS(=O)(=O)Cc2ccccc2F)o1 | -6 | 0 | -6 | -9 | 2
CCn1c(CNc2ccc(Cl)cc2)nnc1SCCN1CCCCC1 | 50* | 0 | -53 | -27 | -3
